# Reference: PubChem BioAssay (EPA / NIEHS)
# Values joined by “and” are separate entries in the source; they are usually repeats but may differ in a detail not shown here. Equal entries are not always repeated. Inconclusive results are not listed. A structure can be active in one record and inactive in another. Active and inactive are the calls of the source. The calls were made as follows, unless noted: active = hit-call score of the fitted dose curve at least 0.9, where 1 is the maximum; inconclusive = response in the unintended direction; inactive = score below 0.9.
# Assays:
# [1] = biological target: Retinoic acid receptor RXR-alpha (Homo sapiens) (UniProt P19793); experiment: OT_NURR1_NURR1RXRa_0480: Odyssey Thera (OT) 8-hour HEK293T Protein Complementation Assay for Nurr1/retinoid X receptor (RXR) (AID 2283385)
# Sequence of Retinoic acid receptor RXR-alpha (Homo sapiens) (P19793 whole entry, looked up, the tested form may be a part): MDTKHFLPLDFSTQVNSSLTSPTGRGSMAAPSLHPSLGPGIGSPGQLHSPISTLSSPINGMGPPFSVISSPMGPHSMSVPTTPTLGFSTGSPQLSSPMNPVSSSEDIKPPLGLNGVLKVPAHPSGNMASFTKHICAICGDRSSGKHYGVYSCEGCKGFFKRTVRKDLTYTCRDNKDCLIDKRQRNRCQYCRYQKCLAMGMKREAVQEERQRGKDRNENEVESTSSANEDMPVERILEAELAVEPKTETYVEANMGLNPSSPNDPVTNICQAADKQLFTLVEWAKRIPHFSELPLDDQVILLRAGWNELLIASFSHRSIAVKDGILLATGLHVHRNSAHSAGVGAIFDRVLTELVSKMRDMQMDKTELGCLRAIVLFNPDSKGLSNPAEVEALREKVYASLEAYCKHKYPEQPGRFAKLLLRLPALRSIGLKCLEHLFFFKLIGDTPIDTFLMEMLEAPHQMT
# Summary of the method: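 Interaction of bait and prey reconstitutes a functional reporter, whose fluorescence was measured in HEK293T cells dosed with compound for 8 hours. Signal gain relative to DMSO defined the single endpoint.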
# [2] = biological target: Retinoic acid receptor RXR-alpha (Homo sapiens) (UniProt P19793); experiment: OT_NURR1_NURR1RXRa_1440: Odyssey Thera (OT) 24-hour HEK293T Protein Complementation Assay for Nurr1/retinoid X receptor (RXR) (AID 2283386)
# Summary of the method: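 Steps: fragment-tagged Nurr1 and RXRα expressed in HEK293T; compounds added; after 24 h, complemented reporter quantified by fluorescence intensity; signal increase over DMSO fitted as the single endpoint.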
# [3] = biological target: Peroxisome proliferator-activated receptor gamma (Homo sapiens) (UniProt P37231); experiment: OT_PPARg_PPARgSRC1_0480: Odyssey Thera (OT) 8-hour Protein-Complementation Assay for Peroxisome Proliferator-activated Receptor Gamma / SRC-1 Co-activator (AID 2283387)
# Sequence of Peroxisome proliferator-activated receptor gamma (Homo sapiens) (P37231 whole entry, looked up, the tested form may be a part): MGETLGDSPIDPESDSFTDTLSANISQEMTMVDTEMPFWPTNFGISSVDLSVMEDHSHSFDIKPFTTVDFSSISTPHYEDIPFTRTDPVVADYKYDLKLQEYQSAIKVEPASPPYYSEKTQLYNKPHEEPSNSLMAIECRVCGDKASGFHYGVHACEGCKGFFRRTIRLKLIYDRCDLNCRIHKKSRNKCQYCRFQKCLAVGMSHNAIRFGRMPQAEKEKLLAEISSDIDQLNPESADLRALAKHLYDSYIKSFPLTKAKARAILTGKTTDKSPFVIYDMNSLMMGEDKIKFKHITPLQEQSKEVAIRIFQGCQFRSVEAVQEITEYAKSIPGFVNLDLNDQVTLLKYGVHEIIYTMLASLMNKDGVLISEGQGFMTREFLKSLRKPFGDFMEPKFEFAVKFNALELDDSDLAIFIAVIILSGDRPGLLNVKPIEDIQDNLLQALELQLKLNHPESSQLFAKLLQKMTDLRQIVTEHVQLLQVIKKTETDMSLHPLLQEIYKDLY
# Summary of the method: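 Protein-fragment complementation of split Venus YFP reports PPARg/SRC-1 interaction in HEK293T (transfected 48 h before treatment), exposed 8 h. Readout: N/C fluorescence ratio at 488 nm from imaging, Draq5 for segmentation, positive fit relative to DMSO.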
# [4] = biological target: Peroxisome proliferator-activated receptor gamma (Homo sapiens) (UniProt P37231); experiment: OT_PPARg_PPARgSRC1_1440: Odyssey Thera (OT) 24-hour Protein-Complementation Assay for Peroxisome Proliferator-activated Receptor Gamma/ SRC-1 Co-activator (AID 2283388)
# Summary of the method: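 HEK293T transiently transfected with PPARg/SRC-1 split-Venus YFP fusions 48 h before dosing, then treated 24 h at 37C. Fixed cells imaged; nuclear/cytoplasmic 488 nm fluorescence ratio, gain of signal versus DMSO.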
# [5] = CEETOX_H295R_11DCORT: CeeTox H295R High-throughput Steroidogenesis Assay for 11-Deoxycortisol (11DCORT) (AID 2283432; active = hit-call score of the fitted dose curve at least 0.9, where 1 is the maximum; inactive = score below 0.9;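 as to AC50: 11-deoxycortisol secreted into the medium measured by LC-MS/MS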); details: actives raise or lower the signal
# Summary of the method: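 Human adrenal H295R cells were prestimulated with 10 uM forskolin for 48 h, then exposed to test chemical (0.1% DMSO final) for 48 h. Medium 11-deoxycortisol was quantified by MTBE extraction and HPLC-MS/MS; bidirectional fitting relative to DMSO.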
# [6] = CEETOX_H295R_OHPREG: CeeTox H295R High-throughput Steroidogenesis Assay for OH-Pregnenolone (OHPREG) (AID 2283434; active = hit-call score of the fitted dose curve at least 0.9, where 1 is the maximum; inactive = score below 0.9); details: actives raise or lower the signal
# Summary of the method: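 H295R, 10 uM forskolin pre-stim 48 h; test chemical 48 h, 0.1% DMSO final. MTBE extraction, reverse-phase C18 HPLC-ESI+ MS/MS of medium. Gain/loss vs DMSO; viability by MTT in same wells.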
# [7] = CEETOX_H295R_OHPROG: CeeTox H295R High-throughput Steroidogenesis Assay for OH-Progesterone (OHPROG) (AID 2283435; active = hit-call score of the fitted dose curve at least 0.9, where 1 is the maximum; inactive = score below 0.9;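 as to AC50: 17alpha-hydroxyprogesterone secreted into medium measured by HPLC-MS/MS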); details: actives raise or lower the signal
# Summary of the method: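 Steps: seed H295R cells and adhere overnight; stimulate with 10 uM forskolin for 48 h; replace with chemical-containing medium (0.1% DMSO) for 48 h; extract medium with MTBE; quantify 17alpha-hydroxyprogesterone by reverse-phase C18 HPLC-MS/MS against a 7-point curve.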
# [8] = CEETOX_H295R_CORTIC: CeeTox H295R High-throughput Steroidogenesis Assay for Corticosterone (CORTIC) (AID 2283437; active = hit-call score of the fitted dose curve at least 0.9, where 1 is the maximum; inactive = score below 0.9;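 also: corticosterone secreted into medium quantified by mass spectrometry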); details: actives raise or lower the signal
# Summary of the method: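 48 h forskolin (10 uM) prestim, then 48 h chemical exposure, final DMSO 0.1%. Readout: corticosterone in medium by LC-MS/MS after MTBE extraction. Gain/loss fit vs DMSO; MTT viability in same wells.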
# [9] = CEETOX_H295R_CORTISOL: CeeTox H295R High-throughput Steroidogenesis Assay for Cortisol (AID 2283438; active = hit-call score of the fitted dose curve at least 0.9, where 1 is the maximum; inactive = score below 0.9;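 also: cortisol secreted into medium quantified by LC-MS/MS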); details: actives raise or lower the signal
# Summary of the method: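 Cortisol synthesis by H295R cells is measured 48 h after chemical dosing, following a 48 h stimulation with 10 uM forskolin. Hormone is extracted and quantified by HPLC-MS/MS, and activity is fitted bidirectionally against the DMSO control.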
# [10] = CEETOX_H295R_ANDR: CeeTox H295R High-throughput Steroidogenesis Assay for Androstenedione (ANDR) (AID 2283436; active = hit-call score of the fitted dose curve at least 0.9, where 1 is the maximum; inactive = score below 0.9); details: actives raise or lower the signal
# Summary of the method: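 48 h chemical exposure, H295R cells, DMEM/F12 + ITS+ and Nu-Serum. Medium androstenedione: MTBE extraction, C18 reverse-phase HPLC, ESI+ MS/MS. Fit bidirectional vs DMSO; MTT viability in same wells.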
structure (smiles),measurement,setting,value
CCCCN1C(=O)[C@@H]([C@H](O)C2CCCCC2)NC(=O)C12CCN(Cc1ccc(Oc3ccc(C(=O)O)cc3)cc1)CC2,outcome,[1],inactive
same,outcome,[2],inactive
same,outcome,[3],inactive
same,outcome,[4],inactive
c1ccc2c(c1)-c1cccc3c1c-2cc1ccccc13,outcome,[1],inactive
same,AC50,[2],11.2 µM (active)
same,outcome,[2],inactive
same,outcome,[3],inactive
same,outcome,[4],inactive
same,AC50,[5],2.55 µM (active)
same,AC50,[6],2 µM (active)
same,AC50,[7],3.71 µM (active)
same,outcome,[8],inactive
same,outcome,[9],inactive
CCCCCCCCCCCCCCO,outcome,[1],inactive
same,AC50,[2],74.3 µM (active)
same,outcome,[2],inactive
same,outcome,[3],inactive
same,outcome,[4],inactive
same,outcome,[6],inactive
same,outcome,[7],inactive
O=S1(=O)CCCO1,outcome,[1],inactive
same,outcome,[2],inactive
same,outcome,[3],inactive
same,outcome,[4],inactive
CCn1nc(C)c2c1C(=O)NCC(c1ccc(O)cc1)=N2,outcome,[1],inactive
same,AC50,[2],21.4 µM (active)
same,outcome,[2],inactive
same,outcome,[3],inactive
same,outcome,[4],inactive
same,outcome,[5],inactive
same,outcome,[6],inactive
same,AC50,[7],2.63 µM (active)
same,outcome,[8],inactive
same,outcome,[9],inactive
OC[C@H]1O[C@@](CO)(O[C@H]2O[C@H](CO)[C@@H](O)[C@H](O)[C@H]2O)[C@@H](O)[C@@H]1O,outcome,[1],inactive
same,outcome,[2],inactive
same,outcome,[3],inactive
same,outcome,[4],inactive
c1ccc(C(O[C@@H]2CCCN(CCc3ccc4c(c3)OCO4)C2)c2ccccc2)cc1,AC50,[1],89 µM (active)
same,outcome,[1],inactive
same,AC50,[2],77.7 µM (active) and 81.9 µM (active)
same,outcome,[3],inactive
same,outcome,[4],inactive
O=C(O)[C@H](O)[C@@H](O)C(=O)O,outcome,[1],inactive
same,outcome,[2],inactive
same,outcome,[3],inactive
same,outcome,[4],inactive
c1ccc2cc3ccccc3cc2c1,outcome,[1],inactive
same,AC50,[2],72.7 µM (active)
same,outcome,[3],inactive
same,outcome,[4],inactive
COc1cc2c(c(OC)c1OC)-c1ccc(OC)c(=O)cc1[C@@H](NC(C)=O)CC2,AC50,[1],8.86 µM (active)
same,outcome,[1],inactive
same,AC50,[2],10.6 µM (active)
same,outcome,[2],inactive
same,outcome,[3],inactive
same,outcome,[4],inactive
same,outcome,[5],inactive
same,outcome,[6],inactive
same,outcome,[7],inactive
same,outcome,[10],inactive
same,outcome,[8],inactive
same,outcome,[9],inactive
CCCCCOC(C)=O,outcome,[1],inactive
same,outcome,[2],inactive
same,outcome,[3],inactive
same,outcome,[4],inactive
CC(C)CCCCCCOC(=O)C1CCCCC1C(=O)OCCCCCCC(C)C (configuration not stated),outcome,[1],inactive
same,outcome,[2],inactive
same,outcome,[3],inactive
same,outcome,[4],inactive
O=c1[nH]cnc2c1ncn2[C@H]1CC[C@@H](CO)O1,outcome,[1],inactive
same,outcome,[2],inactive
same,outcome,[3],inactive
same,outcome,[4],inactive
O=C(O)c1ccc2c(c1)nc(C(=O)NC1CCN(C3CC3)CC1)n2Cc1cc(-c2ccc(Cl)s2)on1,outcome,[1],inactive
same,outcome,[2],inactive
same,outcome,[3],inactive
same,outcome,[4],inactive
CCCC(CCC)C(=O)O,AC50,[1],90.4 µM (active)
same,outcome,[1],inactive
same,outcome,[2],inactive
same,outcome,[3],inactive
same,outcome,[4],inactive
c1ccc2ncccc2c1,outcome,[1],inactive
same,outcome,[2],inactive
same,outcome,[3],inactive
same,outcome,[4],inactive
Cc1ccc(S(=O)(=O)NC(=O)NN2CCCCCC2)cc1,outcome,[1],inactive
same,outcome,[2],inactive
same,outcome,[3],inactive
same,outcome,[4],inactive
COS(C)(=O)=O,outcome,[1],inactive
same,outcome,[2],inactive
same,outcome,[3],inactive
same,outcome,[4],inactive
Cn1cc[nH]c1=S,outcome,[1],inactive
same,outcome,[2],inactive
same,outcome,[3],inactive
same,outcome,[4],inactive
CC(C)CC(C)O (configuration not stated),outcome,[1],inactive
same,outcome,[2],inactive
same,outcome,[3],inactive
same,outcome,[4],inactive
O=C(O)c1cccc(C[C@@H]2COc3ccc(OCc4nc5cc(F)ccc5s4)cc3[C@@H]2O)c1,outcome,[1],inactive
same,outcome,[2],inactive
CCOC(N)=O,outcome,[1],inactive
same,outcome,[2],inactive
CCCCCCCCCCCCCCCCOS(=O)(=O)O,outcome,[1],inactive
same,outcome,[2],inactive
same,outcome,[3],inactive
same,outcome,[4],inactive
CCc1cccc(CC)c1N,outcome,[1],inactive
same,outcome,[2],inactive
CC1(C)C(=O)N(Cl)C(=O)N1Cl,outcome,[1],inactive
same,outcome,[2],inactive
same,outcome,[3],inactive
same,outcome,[4],inactive
NC(=O)NN=Cc1ccc([N+](=O)[O-])o1,outcome,[1],inactive
same,outcome,[2],inactive
same,outcome,[3],inactive
same,outcome,[4],inactive
CCCCOC(=O)c1ccccc1,outcome,[1],inactive
same,outcome,[2],inactive
same,outcome,[3],inactive
same,outcome,[4],inactive
Cc1ncc([C@@H](CCCCCCc2ccc3c(n2)NCCC3)CC(=O)O)cn1,outcome,[1],inactive
same,outcome,[2],inactive
same,AC50,[3],12.4 µM (active)
same,outcome,[3],inactive
same,outcome,[4],inactive
same,outcome,[6],inactive
NC(N)=O,outcome,[1],inactive
same,outcome,[2],inactive
same,outcome,[3],inactive
same,outcome,[4],inactive
NC(=O)N(O)[C@@H]1COc2cc(OCc3ccccc3)ccc21,outcome,[1],inactive
same,outcome,[2],inactive
same,outcome,[3],inactive
same,outcome,[4],inactive
CCCCCCCC/C=C\CCCCCCCC(=O)OC[C@@H](O)[C@H]1OC[C@H](O)[C@H]1O,outcome,[1],inactive
same,outcome,[2],inactive
same,outcome,[3],inactive
same,outcome,[4],inactive
CC(=O)c1ccccc1,outcome,[1],inactive
same,outcome,[2],inactive
same,outcome,[3],inactive
same,outcome,[4],inactive
OCCNCCO,outcome,[1],inactive
same,outcome,[2],inactive
COc1cc(C(C)C)c2c(c1)S(=O)(=O)N(COc1cc(=O)n3cccc(OCCN4CCCCC4)c3n1)C2=O,AC50,[1],3.02 µM (active) and 4 µM (active)
same,AC50,[2],2.9 µM (active)
same,outcome,[2],inactive
same,outcome,[3],inactive
same,outcome,[4],inactive
Cc1nccn1-c1ccc(Sc2cccc(C3(C(N)=O)CCOCC3)c2)cc1,outcome,[1],inactive
same,AC50,[2],50 µM (active)
same,outcome,[2],inactive
same,outcome,[3],inactive
same,outcome,[4],inactive
O=S(=O)(O)c1ccc(N=Nc2c(O)ccc3cc(S(=O)(=O)O)ccc23)cc1,outcome,[1],inactive
same,outcome,[2],inactive
C[C@]12C=CC(=O)C=C1CC[C@H]1[C@@H]3C[C@@H](O)[C@](O)(C(=O)CO)[C@@]3(C)C[C@H](O)[C@@]12F,outcome,[1],inactive
same,outcome,[2],inactive
same,outcome,[3],inactive
same,outcome,[4],inactive
same,outcome,[5],inactive
same,outcome,[6],inactive
same,outcome,[7],inactive
same,AC50,[8],19.8 µM (active)
same,outcome,[9],inactive
